Measurements as given in PubChem BioAssay AID2675 (National Center for Advancing Translational Sciences (NCATS), 2010).
Hit rate of the full screen: of about 280,000 compounds, about 100 (0.036%) were called active. Inconclusive results (about 11%) are left out. The sample holds actives, similar compounds and a random draw of the others, so the mix is not that of the screen. The call rests on the fitted dose curve; in most records, active means well fitted inhibition curve with a large enough effect in the signal ratio, with a control signal flat (not every such curve was filed as active); inconclusive means small, poorly fitted or top-dose-only effect, or effect the other way, or a change in a side signal; inactive means no such curve, though single readings can be large or run the other way; the % refers to the signal ratio.

target: Muscleblind-like protein 1 (Homo sapiens) (UniProt Q9NR56); test: qHTS Assay for Inhibitors of MBNL1-poly(CUG) RNA binding; details: TR-FRET MBNL1-His/biotin-(CUG)12 binding, 665/545 ratio; series mostly up to 57.5 µM; activity change, negative = inhibition: at the top concentration
Text: NIH Chemical Genomics Center [NCGC] NIH Molecular Libraries Probe Production Centers Network [MLPCN] MLPCN Grant: R03 MH087421-01 Assay Submitter (PI): Charles Thornton NCGC Assay Overview: Expanded CTG repeats in the 3' untranslated region of the DM protein kinase (DMPK) gene causes type I myotonic dystrophy (DM1). DM1 is a multi-systemic disease with a prevalence of 1/7000. Clinical features include myotonia, progressive muscle weakness and wasting, cardiac arrhythmia, insulin resistance, hypersomnolence, cataracts, and other symptoms. The pathogenic effect of expanded CTG repeats stems from deleterious effects of the mutant transcript. CUGexp mRNA accumulates in nuclear foci and sequesters proteins of the muscleblind family, of which MBNL1 is the most common family member in skeletal muscles. The binding interaction between MBNL1 and CUGexp tracts leads to deregulation of alternative splicing and is therefore a key molecular step in the pathogenesis of DM1. To target this binding interaction, we optimized a protein-RNA binding assay in 1536-well format for identification of small molecule inhibitors of biotinylated (CUG)12 and his-tagged MBNL1 binding. Protein-RNA complex of MBNL1-His and Biotin-(CUG)12 captures the detection reagents terbium-labeled anti-His antibody and streptavidin conjugated XL665. This brings the terbium label within close proximity to XL665 to allow time-resolved fluorescence resonance energy transfer (TR-FRET). Inhibitors of MBNL1-(CUG)12 binding will disrupt TR-FRET.
NCGC Assay Protocol Summary: This is a TR-FRET binding assay with MBNL1-His and Biotin-(CUG)12 RNA. The assay uses a ratiometric measurement. In the presence of MBNL1-(CUG)12 complex, the excitation energy is transferred to the XL665 acceptor label, causing emission at 665nm, while the 545nm donor signal […]. Data were normalized to the controls for basal activity (buffer only) and 100% activity (with MBNL1-(CUG)12). […] The final titration was 92 nM to 58 uM. (3) Add 1 ul of terbium labeled anti-His antibody (0.055 ng/ul final concentration) (4) Add 1 ul of streptavidin-XL665 (5 nM final concentration) (5) Incubate 60 min at room temperature (6) Detect the assay plate in a EnVision plate reader (PerkinElmer) with Ex=340 nm, Em1=665 nm and Em2=545 nm. Keywords: mytonic dystrophy type I, DM1, muscleblind like 1, MBNL1, CUG expansion, protein-RNA binding inhibitor, high throughput screening, MLSMR, MLSCN, NIH Roadmap, qHTS and NCGC
On the % scale 0 is the no-effect control and ±100 the full control effect.

Sequence of Muscleblind-like protein 1 (Homo sapiens) (Q9NR56 whole entry, looked up): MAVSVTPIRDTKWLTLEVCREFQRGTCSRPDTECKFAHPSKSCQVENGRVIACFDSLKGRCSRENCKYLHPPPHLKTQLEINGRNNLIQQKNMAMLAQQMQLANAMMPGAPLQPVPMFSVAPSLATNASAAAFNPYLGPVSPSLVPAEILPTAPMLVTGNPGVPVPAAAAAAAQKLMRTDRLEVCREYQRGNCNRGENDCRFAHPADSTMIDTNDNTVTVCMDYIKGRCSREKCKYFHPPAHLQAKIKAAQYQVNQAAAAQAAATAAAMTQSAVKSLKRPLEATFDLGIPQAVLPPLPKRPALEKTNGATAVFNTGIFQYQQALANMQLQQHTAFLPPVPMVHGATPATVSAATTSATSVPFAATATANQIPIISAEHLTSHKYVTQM

Activity change, negative = inhibition, inactive:
O=C(NCc1cccc(Cl)c1)C1CCC(=O)N(C2CC2)C1 (stereo unspecified) -9.91%, COC(=O)c1cc(S(=O)(=O)N2CCN(c3cc(C)ccc3C)CC2)c[nH]1 0.607%, Cc1ccc(OCC(=O)Nc2ccc(C(=O)O)cc2NC(=O)COc2ccc(C)c(C)c2)cc1C 6.17%, CCOc1ccc(CCNC(=O)CCc2nnc3ccc(N4CCCC4)nn23)cc1OCC 13.4%, COc1cccc(C(=O)Nc2ccc(N3CCN(C(=O)c4ccco4)CC3)cc2)c1 -4.34%, CCC(C)[C@H](NC(=O)N1CCn2c1nc1ccccc12)C(=O)NCc1ccc(OC)cc1 (stereo partly specified) -2.53%, Nc1nc(Nc2ccccc2F)nc(NC2CCCCC2)c1[N+](=O)[O-] -5.13%, C=CCNc1nc(N)c([N+](=O)[O-])c(NC2CCCCC2)n1 -5.63%, COc1ccc(CC(=O)N/N=C/c2cc([N+](=O)[O-])cc(Br)c2O)cc1 -0.176%, COc1ccc(C(=O)CC(=O)C(=O)Nc2cc([N+](=O)[O-])ccc2OC)cc1 0.59%, O=C(NCCCO)c1cc2c([nH]c3ccccc32)c(-c2ccc(F)cc2)n1 -3.77%, COc1ccc(NS(=O)(=O)c2cc(C(=O)Nc3ccccc3C(=O)O)ccc2C)cc1 -13.3%, Cc1ccc2nc(-c3ccncc3)cc(C(=O)Nc3ccncc3)c2c1 20.1%, Cc1nnc(NC(=O)C(c2ccccc2)c2ccccc2)s1 1.22%, COC(=O)c1ccc(CN2CCCC(C(=O)Nc3cccc(-n4cnnn4)c3)C2)cc1 (stereo unspecified) -5.86%, COc1cccc(C(=O)N/N=C(\C)c2cccc(NC(=O)c3ccc(F)cc3)c2)c1OC -0.886%, COc1cccc(CN(C)CC(O)COC(c2ccccc2)c2ccccc2C)c1 (stereo unspecified) -1.85%, COc1cccc(NC(=O)C2CCCN(c3ncnc4c3nc3n4CCCCC3)C2)c1 (stereo unspecified) -5.89%, CCCC(=O)N1CCN(c2nnc(-c3ccc(C)cc3)c3ccccc23)CC1 15%, CC(=O)N1CCOc2ccc(S(=O)(=O)N3CCN(c4cccc(C(F)(F)F)c4)CC3)cc21 -1.07%, CCC(=O)c1cn(CCOc2ccccc2OC)c2ccccc12 2.83%, COc1ccccc1N1CCN(S(=O)(=O)CCNC(=O)c2ccc(OC(C)C)cc2)CC1 1.83%, O=C(c1ccccc1)N1N=C(c2ccccc2O)CC1c1ccc(Br)cc1 (stereo unspecified) -12.2%, CCc1ccc(C(CNc2nc(C(F)(F)F)nc3ccccc23)N(C)C)cc1 (stereo unspecified) -3.64%, CCCCN(CCCC)CCCNC(=O)CN1C(=O)COc2ccc(S(=O)(=O)N3CCC(C)CC3)cc21 -14.2%, CCCCCN(C(=O)CCC(=O)OCC(=O)NCc1ccc(OC)cc1)c1c(N)n(CCCC)c(=O)[nH]c1=O -3.21%, Cc1cc(=O)[nH]c(Nc2cccc(Br)c2)n1 -10%, Cc1cc(Cl)ccc1OCCCC(=O)Nc1cccc(-n2cnnn2)c1 -0.924%, CCc1ccc(NC(=O)CN2CCC(C(=O)c3ccc(OC)cc3)CC2)cc1 2.27%, C[C@H](NC(=O)[C@@H]1Cc2ccccc2CN1C(=O)OC(C)(C)C)C(=O)NC1CCCC1 0.26%, CCOc1ccc(NC(=O)C(C)N2C(=O)c3ccccc3C2=O)cc1 (stereo unspecified) 1.24%, CC(C)c1ccc(S(=O)(=O)N2CCN(C(=O)c3ccc(N4CCCC4)c([N+](=O)[O-])c3)CC2)cc1 -3.33%, COc1ccc(CN(C)C(=O)c2cc(-c3ccc(C)cc3C)nc3ccccc23)c(OC)c1OC -0.265%, Cc1ccc(CN2CCC(n3nccc3NC(=O)CCCc3ccccc3)CC2)o1 5.27%, Cc1cc(=O)oc2c(C)c(OC(C)C(=O)NC3CCN(Cc4ccccc4)CC3)ccc12 (stereo unspecified) -6.34%, COc1ccc(OC)c(CNC(=O)Cn2nc(C)c3c(C)n(-c4ccc(C)cc4)nc3c2=O)c1 -0.935%, Cc1cc(Cl)ccc1C(=O)C1CCCN(C(=O)c2nonc2C)C1 (stereo unspecified) 0.612%, CC(=O)N1c2ccc(S(=O)(=O)N3CCC(C(=O)N4CCN(c5ccccc5)CC4)CC3)cc2CC1C (stereo unspecified) -1.97%, Cc1[nH]c2ccccc2c1C(=O)CN1CC(C)CC(C)C1 (stereo unspecified) -2.63%, COc1cccc(CCNC(=O)c2cccc(NC(=O)C3=C(C)OCCS3)c2)c1 -1.35%, CC(CCc1ccc(O)cc1)NCc1ccc(Cl)cc1Cl (stereo unspecified) -4.16%, O=C(Nc1ccccc1N1CCCC1)c1ccc2ccccc2c1 9.01%, O=C(NCCCN1CCOCC1)c1ccc2c(c1)N(Cc1cccc(F)c1)C(=O)c1ccccc1S2 76.5%, CCOc1ccc(NC(=O)c2nc(SCC)ncc2Cl)cc1 -14.6%, CCOc1ccc(NC(=O)CCCCCN2C(=O)[C@@H]3Cc4ccccc4CN3C2=O)cc1 4.13%, COc1ccc(NC(=O)c2cc([N+](=O)[O-])ccc2NC(=O)CNC2CCCCC2C)c(OC)c1 (stereo unspecified) 18.6%, COc1ccc(CCNC(=O)c2ccccc2OCc2ccccc2)cc1 -4.43%, Cc1ccc(C)c(N2CCN(C(=O)CCCn3c(=O)c4cccn4c4cccnc43)CC2)c1 -1.23%, COc1ccc(CCNCc2c(-c3ccccc3)n(C)c3ccccc23)cc1 -10.3%, CCc1ccc(/C=N/NC(=O)c2nnn(-c3nonc3N)c2CN2CCc3ccccc32)cc1 1.76%, CCCn1c(C2CCCN2c2nc(-c3ccc(OC)cc3)cs2)nc2ccccc21 (stereo unspecified) 46.7%
